NCOA1 inh – SRC1 coactivator transcriptional activity inhibitors, primary screen, cell-based, luminescence; Nuclear receptor coactivator 1 (Homo sapiens), Q15788; HEK293 GAL4-SRC1 luciferase reporter; inhibition, % at 3.6 µM; actives 0.12% (n = 360,000);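 active = inhibition above the campaign mean plus 3 SD, with each screening campaign given its own cutoff, cut at about 60% in these data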;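 also: 0% = DMSO treated cells and 100% = gossypol at 36 µM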
SRC2 inh – inhibition of GAL4-SRC2 driven luciferase reporter, primary screen, SRC2 inhibitor project, cell-based, luminescence | inhibition, % at 9 µM | HEK293 GAL4-SRC2 luciferase reporter | actives 0.17% (n = 370,000) | Nuclear receptor coactivator 2 (Homo sapiens), Q15596;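 active = inhibition above the mean inhibition of all tested compounds plus 3 SD, set per campaign, cut at about 52% in these data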;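 also: 0% = DMSO treated cells and 100% = cells given Gossypol at 36 µM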
Target sequence (Q15596 whole entry, looked up, the tested form may be a part): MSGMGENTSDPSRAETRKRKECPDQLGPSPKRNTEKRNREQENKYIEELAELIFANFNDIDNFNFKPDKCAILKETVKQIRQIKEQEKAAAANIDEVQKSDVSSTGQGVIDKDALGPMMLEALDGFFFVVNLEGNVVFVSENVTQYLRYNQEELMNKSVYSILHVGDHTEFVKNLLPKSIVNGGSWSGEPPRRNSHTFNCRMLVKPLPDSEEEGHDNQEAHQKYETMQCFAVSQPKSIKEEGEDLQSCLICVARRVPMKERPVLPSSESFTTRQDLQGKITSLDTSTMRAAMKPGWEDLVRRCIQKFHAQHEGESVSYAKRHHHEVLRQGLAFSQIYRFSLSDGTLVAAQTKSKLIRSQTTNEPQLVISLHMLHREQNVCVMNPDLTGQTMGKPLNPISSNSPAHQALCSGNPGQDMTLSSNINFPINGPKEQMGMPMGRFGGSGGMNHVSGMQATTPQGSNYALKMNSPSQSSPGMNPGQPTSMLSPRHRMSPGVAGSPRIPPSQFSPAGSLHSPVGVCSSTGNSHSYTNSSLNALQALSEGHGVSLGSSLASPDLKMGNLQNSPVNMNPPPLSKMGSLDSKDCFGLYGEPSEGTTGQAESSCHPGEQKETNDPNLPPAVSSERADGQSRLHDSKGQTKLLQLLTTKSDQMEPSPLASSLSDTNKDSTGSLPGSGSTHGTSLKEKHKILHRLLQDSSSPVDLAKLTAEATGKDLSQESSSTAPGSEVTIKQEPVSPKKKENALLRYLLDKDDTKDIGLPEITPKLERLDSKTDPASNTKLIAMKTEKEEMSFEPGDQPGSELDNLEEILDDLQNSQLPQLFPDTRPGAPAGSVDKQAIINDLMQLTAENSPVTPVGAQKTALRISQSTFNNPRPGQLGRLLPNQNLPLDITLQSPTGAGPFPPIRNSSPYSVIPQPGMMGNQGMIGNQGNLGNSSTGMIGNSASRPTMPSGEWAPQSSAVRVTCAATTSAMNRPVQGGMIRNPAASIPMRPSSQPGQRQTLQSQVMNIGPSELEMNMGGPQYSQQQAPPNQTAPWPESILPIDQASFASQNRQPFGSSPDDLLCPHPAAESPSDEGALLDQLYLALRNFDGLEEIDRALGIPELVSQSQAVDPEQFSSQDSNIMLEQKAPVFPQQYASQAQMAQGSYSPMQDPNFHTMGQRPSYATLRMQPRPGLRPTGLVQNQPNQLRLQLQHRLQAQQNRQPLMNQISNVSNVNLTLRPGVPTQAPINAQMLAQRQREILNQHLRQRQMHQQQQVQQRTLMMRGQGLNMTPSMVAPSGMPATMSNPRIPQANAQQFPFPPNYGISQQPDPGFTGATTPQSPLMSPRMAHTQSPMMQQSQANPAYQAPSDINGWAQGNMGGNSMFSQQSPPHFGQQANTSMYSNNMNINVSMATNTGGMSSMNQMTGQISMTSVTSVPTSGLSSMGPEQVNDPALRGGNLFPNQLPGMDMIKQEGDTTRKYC
SRC3 inh – SRC3 coactivator transcriptional activity inhibitors, primary screen, cell-based, luminescence; Nuclear receptor coactivator 3 (Homo sapiens), Q9Y6Q9; HEK293 GAL4-SRC3 luciferase reporter; inhibition, % at 3.6 µM; actives 0.17% (n = 360,000);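 active = inhibition above a per-campaign cutoff, the mean of all compounds plus 3 SD, cut at about 60% in these data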;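 also: 0% = DMSO-treated cells and 100% = gossypol-treated cells at 36 µM; higher means less SRC3-driven luciferase light from the GAL4 reporter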
LRH-1 inv ag – LRH-1 (NR5A2) inverse agonists, primary screen, cell-based, luminescence, HEK293T, StAR-luciferase reporter | Nuclear receptor subfamily 5 group A member 2 (Homo sapiens), O00482 | inhibition, % at 3.6 µM | LRH-1 transfected, 24 h | AID 602396, 2012 | actives 0.13% (n = 360,000);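 active = inhibition above the mean inhibition of all tested compounds plus 3 SD, cut at about 73% in these data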;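 also: 0% = DMSO wells and 100% = reporter-only cells lacking LRH-1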
LGR2 antag – inhibitors of bursicon-induced LGR2 CRE-luciferase signal, primary screen, cell-based, HEK293, CRE-luciferase reporter, bursicon stimulation; AID 720647, 2013; actives 0.35% (n = 380,000); inhibition, % at 9.99 µM; bursicon-stimulated, 4 h;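 active = drop in luminescence signal, shown as inhibition above about 50% in the replicate tests, limit read from the data, passing the limit was not always enough; inconclusive = probably only some replicates passing the limit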;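 also: agonist challenge used bursicon conditioned medium at about half maximal strength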
* marks the source's active call; other numbers are inactive results; ? = inconclusive; . = no result shown. A selection: hits, their analogues and other compounds. The true share with any hit is near 0.48%.

SMILES | NCOA1 inh | SRC2 inh | SRC3 inh | LRH-1 inv ag | LGR2 antag
CC(=O)N(Cc1ccc(F)cc1)C1=C(NCc2ccccc2)C(=O)c2ccccc2C1=O | 24 | . | 63* | 40 | .
CC(C)n1cnc2c(NCc3ccccc3)cc(N[C@H](C)CO)cc21 | 89* | . | 92* | 90* | .
Cc1cccc(/C=C/c2onc(C)c2[N+](=O)[O-])n1 | . | -6 | . | . | 71*
C=C1CC(Cn2cc(Br)c(=O)[nH]c2=O)(c2ccc(-c3ccccc3)cc2)OC1=O (centres undefined) | -2 | -6 | -13 | 15 | 76*
COCC(=O)Nc1ccc2c(c1)[C@@H]1C[C@@H](CC(=O)NCc3ccccn3)O[C@H](CO)[C@@H]1O2 | . | . | . | . | -6
CO[C@@H]1CC[C@@H]2CCN(C)C(=O)C[C@@H](c3ccccc3)CN(C)C(=O)c3cc(C#N)ccc3OC[C@@H]1O2 | . | . | . | . | 16
Cc1oc(-c2ccc3c(c2)OCCO3)cc1C(=O)NCC(=O)O | -17 | -32 | 0 | -34 | -67
CCC(NC(=O)Nc1nnc(C(F)(F)F)s1)(C(F)(F)F)C(F)(F)F | 56 | 24 | 76* | 62 | .
COc1ccc2c3c([nH]c2c1)[C@H](CO)N(C(=O)CN(C)C)CC31CN(Cc2ccccc2Cl)C1 | . | . | . | . | 6
Cc1ccc(S(=O)(=O)Nc2cccc3c2O[C@H](CN(C)S(=O)(=O)c2c(C)noc2C)[C@@H](C)CN([C@H](C)CO)C3=O)cc1 | . | . | . | . | 1
C/C=C/c1cnc2c(c1)C(=O)N([C@H](C)CO)C[C@@H](C)[C@H](CN(C)C(=O)CN1CCOCC1)O2 | . | . | . | . | 6
C[C@H]1CN([C@@H](C)CO)C(=O)c2cccc(N(C)C)c2O[C@@H]1CN(C)Cc1ccc(C(F)(F)F)cc1 | . | . | . | . | 11
CC1CCCC=CC2CC(OC(=O)CN(C)C)CC2C(O)C=CC(=O)O1 (centres undefined) | 0 | 3 | 51 | 37 | .
O=C(CCCc1nc(-c2ccccc2Cl)no1)NC1CCCC1 | 45 | 90* | 63* | 26 | -14
CCn1c2ccccc2c2cc(CNCc3ccc(OC)cc3OC)ccc21 | 1 | 0 | 22 | 8 | 102*
Cc1noc(C)c1NC(=O)N[C@H]1C=C[C@H](CC(=O)Nc2ccccc2)O[C@H]1CO | . | . | . | . | -1
O=C1C=CC2(C=C1)O[C@H](Cc1ccccc1)[C@@H](Cc1ccccc1)O2 | -204 | 54* | -190 | 71 | 98*
COc1ccc(-c2cc(C)nc3c(-c4ccccc4)cnn23)cc1 | -52 | -81 | -67 | -124 | ?
O=C(/C=C/c1ccc(Cl)cc1)c1cccnc1 | -32 | -37 | -3 | 6 | .
CCC(C)Oc1cc(-c2ccnc(Nc3cccc(Cl)c3)n2)ccn1 (centres undefined) | -22 | 6 | 13 | -5 | 84*
CCN(CC)c1ccc(/C=C/c2cccc[n+]2C)c(OC)c1 | 58 | 4 | 61 | 82* | 26
CCCC(=O)N1CC2(C1)CN(C(=O)COC)[C@H](CO)c1c2c2ccc(OC)cc2n1C | . | . | . | . | -9
COc1ccccc1-c1cc2nc(-c3ccccc3)cc(N3CCN(C(=O)c4ccco4)CC3)n2n1 | 43 | 37 | 34 | 19 | 89*
C[C@H]1CCC/C=C/[C@@H]2C[C@H](O)C[C@H]2[C@H](O)[C@H](S(=O)c2ccc(O)cc2)CC(=O)O1 (some centres undefined) | 2 | -30 | 63* | 79* | .
Cc1ccnc(NC(=O)Nc2ccc(F)cc2)c1 | -110 | -41 | -91 | -185 | .
CC(=O)N1/C(=C/c2ccc(N(C)C)cc2)C(=O)c2ccccc21 | 10 | 36 | 3 | 7 | 75*
COc1ccc2cc3cc(C(=O)Nc4cc(OC)c(OC)c(OC)c4)oc3nc2c1 | 63* | 24 | 45 | 46 | .
O=C1C(=O)c2cccnc2-c2ncccc21 | 89* | 94* | 91* | 104* | 100*
Cc1ccc(NC(=O)CCN2CCCCC2)cc1 | 20 | 59* | 8 | 9 | 10
CC(C)C(=O)Nc1ccc2c(c1)C(=O)N(C)[C@H]1CC[C@@H](CC(=O)N[C@H](C)c3ccccc3)O[C@@H]1CO2 | . | . | . | . | -3
